Laboratory results reported in PubChem BioAssay (NCATS).
For part of these data: Results with a measured potency or affinity are listed apart. Active and inactive are the calls of the source.

Legend:
[1] = Ebola virus entry assay, green fluorescence channel
[2] = Ebola virus entry assay, blue channel fluorescence
[3] = Ebola virus entry assay, green fluorescence channel; remark: listed apart in the source
[4] = Ebola virus entry assay, ratio channel readout
[5] = Ebola virus entry assay, blue channel fluorescence; remark: listed apart in the source
[6] = Ebola virus entry assay, ratio channel
[7] = Ebola virus entry assay, green channel fluorescence
[8] = Ebola virus entry assay, blue channel fluorescence; remark: listed apart in the source
[9] = Ebola virus entry assay, reporter ratio channel; AC50: Channel type: primary unless noted; outcome: Channel type: primary unless noted
[10] = Ebola virus entry assay, blue channel (ratio component)
[11] = Ebola virus entry cell assay, ratio channel
[12] = Ebola virus entry reporter assay, green channel fluorescence
[13] = Immunotoxin (HA22) sensitization/mitigation study. Vehicle arm (PBS) (AID 1159510); conditions: cancer cells viability with PBS vehicle (HA22 study); series mostly up to 46.1 µM; further: potency means the concentration at half of the fitted maximal effect
[14] = Immunotoxin (SS1P) sensitization/mitigation study. Vehicle arm (DMEM) (AID 1159513); conditions: cell viability with vehicle (DMEM); series mostly up to 46.1 µM; further: potency means the concentration at half of the fitted maximal effect
Wherever efficacy is given: 0% is about no effect.

CCCN[C@H]1CCc2nc(N)sc2C1
inactive: efficacy [1] -13.1% | outcome [2] | outcome [3] | outcome [4] | outcome [5] | outcome [6] | outcome [7] | outcome [8] | outcome [9] | outcome [10] | outcome [11]

Cc1ccc(C(=O)c2cc(O)c(O)c([N+](=O)[O-])c2)cc1
inactive: efficacy [1] 31.1% | outcome [2] | outcome [3] | outcome [4] | outcome [5] | outcome [6] | outcome [7] | outcome [8] | outcome [9] | outcome [10] | outcome [11]

COc1c(C)c2c(c(O)c1C/C=C(\C)CCC(=O)O)C(=O)OC2
inactive: efficacy [1] 11.2% | outcome [2] | outcome [3] | outcome [4] | outcome [5] | outcome [6] | outcome [7] | outcome [8] | outcome [9] | outcome [10] | outcome [11]

Nc1nc(=S)c2[nH]cnc2[nH]1
inactive: efficacy [1] -27.5% | outcome [2] | outcome [3] | outcome [4] | outcome [5] | outcome [6] | outcome [7] | outcome [8] | outcome [9] | outcome [10] | outcome [11]

CC1(C)S[C@@H]2[C@H](NC(=O)Cc3ccccc3)C(=O)N2[C@H]1C(=O)O (tested in a mixture with another compound)
inactive: efficacy [1] -23.1% | outcome [2] | outcome [3] | outcome [4] | outcome [5] | outcome [6] | outcome [7] | outcome [8] | outcome [9] | outcome [10] | outcome [11]

CC1(C)O[C@@H]2[C@@H](CO[C@@]3(COS(N)(=O)=O)OC(C)(C)O[C@@H]23)O1
inactive: efficacy [1] -13.6% | outcome [2] | outcome [3] | outcome [4] | outcome [5] | outcome [6] | outcome [7] | outcome [8] | outcome [9] | outcome [10] | outcome [11]

CC(C)C(=O)Nc1ccc([N+](=O)[O-])c(C(F)(F)F)c1
inactive: efficacy [1] -18.2% | outcome [2] | outcome [3] | outcome [4] | outcome [5] | outcome [6] | outcome [7] | outcome [8] | outcome [9] | outcome [10] | outcome [11]

CC(C)(O)c1ccccc1CC[C@@H](SCC1(CC(=O)O)CC1)c1cccc(/C=C/c2ccc3ccc(Cl)cc3n2)c1
inactive: efficacy [1] 12.9% | outcome [2] | outcome [3] | outcome [4] | outcome [5] | outcome [6] | outcome [7] | outcome [8] | outcome [9] | outcome [10] | outcome [11]

N[C@@H](Cc1cc(I)c(Oc2cc(I)c(O)c(I)c2)c(I)c1)C(=O)O
inactive: efficacy [1] -10% | outcome [2] | outcome [3] | outcome [4] | outcome [5] | outcome [6] | outcome [7] | outcome [8] | outcome [9] | outcome [10] | outcome [11]

O=C(CCCCCCC(=O)Nc1ccccc1)NO
active: Potency [13] 95.9 nM | Potency [14] 481 nM
inactive: efficacy [1] -11.4% | outcome [2] | outcome [3] | outcome [4] | outcome [5] | outcome [6] | outcome [7] | outcome [8] | outcome [9] | outcome [10] | outcome [12] | outcome [11]

O=c1n(CCCN2CCN(c3cccc(Cl)c3)CC2)nc2ccccn12
inactive: efficacy [1] 33.5% | outcome [2] | outcome [3] | outcome [4] | outcome [5] | outcome [6] | outcome [7] | outcome [8] | outcome [9] | outcome [10] | outcome [11]

CCCCCOC(=O)Nc1nc(=O)n([C@@H]2O[C@H](C)[C@@H](O)[C@H]2O)cc1F
inactive: efficacy [1] 20.9% | outcome [2] | outcome [3] | outcome [4] | outcome [5] | outcome [6] | outcome [7] | outcome [8] | outcome [9] | outcome [10] | outcome [11]

C[n+]1ccccc1/C=N/O
inactive: efficacy [1] -22% | outcome [2] | outcome [3] | outcome [4] | outcome [5] | outcome [6] | outcome [7] | outcome [8] | outcome [9] | outcome [10] | outcome [11]

CC(=O)N(O)CCCCCNC(=O)CCC(=O)N(O)CCCCCNC(=O)CCC(=O)N(O)CCCCCN
inactive: efficacy [1] -19.8% | outcome [2] | outcome [3] | outcome [4] | outcome [5] | outcome [6] | outcome [7] | outcome [8] | outcome [9] | outcome [10] | outcome [11]

Cc1cn([C@H]2C=C[C@@H](CO)O2)c(=O)[nH]c1=O
inactive: efficacy [1] 10.9% | outcome [2] | outcome [3] | outcome [4] | outcome [5] | outcome [6] | outcome [7] | outcome [8] | outcome [9] | outcome [10] | outcome [11]

CN(C)CCc1c[nH]c2ccc(CS(=O)(=O)N3CCCC3)cc12
inactive: efficacy [1] -14.5% | outcome [2] | outcome [3] | outcome [4] | outcome [5] | outcome [6] | outcome [7] | outcome [8] | outcome [9] | outcome [10] | outcome [11]

COc1cc2c(cc1OC)[C@@H]1CC(=O)[C@@H](CC(C)C)CN1CC2
inactive: efficacy [1] 24.3% | outcome [2] | outcome [3] | outcome [4] | outcome [5] | outcome [6] | outcome [7] | outcome [8] | outcome [9] | outcome [10] | outcome [11]

Cc1cc(C)cc(OCC2CNC(=O)O2)c1 (stereo unspecified)
inactive: efficacy [1] -18.5% | outcome [2] | outcome [3] | outcome [4] | outcome [5] | outcome [6] | outcome [7] | outcome [8] | outcome [9] | outcome [10] | outcome [11]
